Reference: PubChem BioAssay AID1159580 (chemical genetic matrix, 2015)
Hit rate of the full screen: of about 5,500 compounds, about 2,000 (36%) were called active. About 18% were inconclusive and are not listed. Rule as the data show it: active = normalized growth mostly below about 0.91 (no sharp cut-off); inconclusive = no clear call, values can overlap the other calls; inactive = mostly above about 0.92. Some of the results follow.

Test: chemical genetic growth profiling, strain panel (AID 1159580);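 also: tested at 20 µM; growth read once vehicle control cultures reached saturation at 30 °C; 1 = growth at the plate median or of vehicle wells; lower values mean less growth of the strain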
Conditions: growth OD

Measured: normalized growth

COc1cc2c(cc1OC)[C@@H]1C(=O)c3ccc4c(c3O[C@@H]1CO2)C=CC(C)(C)O4
inactive: S. cerevisiae deletion strains, locus YKL009W, strain mrt4, hits give low values 0.999 | S. cerevisiae deletion strains, locus YKL068W, hits give low values 0.982 | S. cerevisiae deletion strains, locus YKL085W, strain MDH1 (second series), hits give low values 0.967 | S. cerevisiae deletion strains, locus YKL085W, strain MDH1, hits give low values 0.967 | S. cerevisiae deletion strains, locus YKL160W, strain elf1, hits give low values 0.973 | S. cerevisiae deletion strains, locus YKL190W, strain CNB1, hits give low values 0.986 | S. cerevisiae deletion strains, locus YKR001C, strain vps1, hits give low values 0.934 | S. cerevisiae deletion strains, locus YKR026C, strain gcn3, hits give low values 1.01 | S. cerevisiae deletion strains, locus YKR091W, strain srl3, hits give low values 1 | S. cerevisiae deletion strains, locus YLL001W, strain dnm1, hits give low values 0.992 | S. cerevisiae deletion strains, locus YLL026W, hits give low values 1.01 | S. cerevisiae deletion strains, locus YLL041C, strain sdh2, hits give low values 1.01 | S. cerevisiae deletion strains, locus YLR027C, strain aat2, hits give low values 0.982 | S. cerevisiae deletion strains, locus YLR039C, strain RIC1, hits give low values 0.891 | S. cerevisiae deletion strains, locus YLR058C, strain SHM2, hits give low values 0.983 | S. cerevisiae deletion strains, locus YLR102C, strain apc9, hits give low values 0.982 | S. cerevisiae deletion strains, locus YLR113W, strain HOG1, hits give low values 0.898 | S. cerevisiae deletion strains, locus YLR221C, strain rsa3, hits give low values 0.983 | S. cerevisiae deletion strains, locus YLR258W, strain gsy2, hits give low values 0.994 | S. cerevisiae deletion strains, locus YLR262C, strain YPT6 (second series), hits give low values 0.868 | S. cerevisiae deletion strains, locus YLR262C, strain YPT6, hits give low values 0.916 | S. cerevisiae deletion strains, locus YLR268W, strain sec22, hits give low values 0.97 | S. cerevisiae deletion strains, locus YLR320W, strain mms22, hits give low values 0.89 | S. cerevisiae deletion strains, locus YLR330W, strain CHS5, hits give low values 0.986 | S. cerevisiae deletion strains, locus YLR342W, strain FKS1 (second series), hits give low values 0.943 | S. cerevisiae deletion strains, locus YLR342W, strain FKS1, hits give low values 0.946 | S. cerevisiae deletion strains, locus YLR357W, strain rsc2, hits give low values 0.992 | S. cerevisiae deletion strains, locus YLR370C, strain arc18, hits give low values 1.01 | S. cerevisiae deletion strains, locus YLR371W, strain rom2, hits give low values 0.961 | S. cerevisiae deletion strains, locus YLR384C, strain iki3, hits give low values 1.03 | S. cerevisiae deletion strains, locus YLR418C, strain cdc73, hits give low values 0.962 | S. cerevisiae deletion strains, locus YML016C, strain PPZ1, hits give low values 0.981 | S. cerevisiae deletion strains, locus YML032C, strain rad52, hits give low values 0.964 | S. cerevisiae deletion strains, locus YML120C, strain ndi1, hits give low values 0.979 | S. cerevisiae deletion strains, locus YML124C, strain tub3, hits give low values 0.982 | S. cerevisiae deletion strains, locus YMR058W, strain fet3, hits give low values 0.978 | S. cerevisiae deletion strains, locus YMR078C, strain ctf18, hits give low values 0.952 | S. cerevisiae deletion strains, locus YMR125W, strain sto1, hits give low values 1.02 | S. cerevisiae deletion strains, locus YMR129W, hits give low values 0.995 | S. cerevisiae deletion strains, locus YMR205C, strain PFK2, hits give low values 0.92 | S. cerevisiae deletion strains, locus YMR223W, strain ubp8, hits give low values 0.954 | S. cerevisiae deletion strains, locus YMR231W, strain pep5, hits give low values 1.02 | S. cerevisiae deletion strains, locus YMR263W, strain SAP30, hits give low values 1 | S. cerevisiae deletion strains, locus YMR307W, strain GAS1, hits give low values 0.86 | S. cerevisiae deletion strains, locus YNL067W, strain RPL9B, hits give low values 1.01 | S. cerevisiae deletion strains, locus YNL071W, strain lat1, hits give low values 0.942 | S. cerevisiae deletion strains, locus YNL128W, strain TEP1, hits give low values 0.995 | S. cerevisiae deletion strains, locus YNL153C, strain GIM3, hits give low values 1.02 | S. cerevisiae deletion strains, locus YNL183C, strain NPR1, hits give low values 0.896 | S. cerevisiae deletion strains, locus YNL209W, strain ssb2, hits give low values 1.03 | S. cerevisiae deletion strains, locus YNL233W, strain BNI4, hits give low values 1 | S. cerevisiae deletion strains, locus YNL248C, strain rpa49, hits give low values 1.02 | S. cerevisiae deletion strains, locus YNL250W, strain rad50, hits give low values 0.972 | S. cerevisiae deletion strains, locus YNL271C, strain bni1, hits give low values 0.963 | S. cerevisiae deletion strains, locus YNL298W, strain CLA4, hits give low values 0.984 | S. cerevisiae deletion strains, locus YNL307C, strain MCK1, hits give low values 0.929 | S. cerevisiae deletion strains, locus YNL322C, strain KRE1 (second series), hits give low values 1.02 | S. cerevisiae deletion strains, locus YNL322C, strain KRE1, hits give low values 0.987 | S. cerevisiae deletion strains, locus YNR049C, strain mso1, hits give low values 1.01 | S. cerevisiae deletion strains, locus YNR052C, strain pop2, hits give low values 0.951 | S. cerevisiae deletion strains, locus YOL006C, strain TOP1, hits give low values 0.908 | S. cerevisiae deletion strains, locus YOL012C, strain htz1 1.09 | S. cerevisiae deletion strains, locus YOL147C, strain pex11, hits give low values 0.969 | S. cerevisiae deletion strains, locus YOR001W, strain rrp6, hits give low values 0.997 | S. cerevisiae deletion strains, locus YOR061W, strain CKA2, hits give low values 0.987 | S. cerevisiae deletion strains, locus YOR069W, strain VPS5, hits give low values 0.985 | S. cerevisiae deletion strains, locus YOR070C, strain gyp1, hits give low values 1.01 | S. cerevisiae deletion strains, locus YOR080W, strain dia2, hits give low values 1.02 | S. cerevisiae deletion strains, locus YOR083W, strain WHI5, hits give low values 0.943 | S. cerevisiae deletion strains, locus YOR106W, strain vam3, hits give low values 0.98 | S. cerevisiae deletion strains, locus YOR136W, strain idh2, hits give low values 0.983 | S. cerevisiae deletion strains, locus YOR144C, strain elg1, hits give low values 0.979 | S. cerevisiae deletion strains, locus YOR184W, strain ser1, hits give low values 0.899 | S. cerevisiae deletion strains, locus YOR231W, strain MKK1, hits give low values 0.953 | S. cerevisiae deletion strains, locus YOR265W, strain rbl2, hits give low values 1.01 | S. cerevisiae deletion strains, locus YOR270C, strain vph1, hits give low values 0.922 | S. cerevisiae deletion strains, locus YOR290C, strain snf2, hits give low values 1.01 | S. cerevisiae deletion strains, locus YOR316C, strain cot1, hits give low values 0.966 | S. cerevisiae deletion strains, locus YPL051W, strain arl3, hits give low values 0.973 | S. cerevisiae deletion strains, locus YPL055C, strain LGE1, hits give low values 0.995 | S. cerevisiae deletion strains, locus YPL078C, strain atp4, hits give low values 1.01 | S. cerevisiae deletion strains, locus YPL106C, strain sse1, hits give low values 1.06 | S. cerevisiae deletion strains, locus YPL240C, strain hsp82, hits give low values 1.04 | S. cerevisiae deletion strains, locus YPL241C, strain CIN2, hits give low values 0.986 | S. cerevisiae deletion strains, locus YPL256C, strain CLN2, hits give low values 0.928 | S. cerevisiae deletion strains, locus YPR119W, strain clb2, hits give low values 0.983 | S. cerevisiae deletion strains, locus YPR141C, strain kar3, hits give low values 0.95 | S. cerevisiae deletion strains, locus YPR163C, strain tif3, hits give low values 0.975 | S. cerevisiae deletion strains, locus YPR167C, strain met16, hits give low values 0.967 | S. cerevisiae deletion strains, strain wtn01, hits give low values 0.971 | S. cerevisiae strains, strain wild type, hits give low values 0.984
